The values below come from the OligoGym collection.
Further: reference of the scale not given here.

The target of the first test is FNBP1L. The test can be described thus: pooled miR-30 sensor sort-seq; sequence = guide strand. The conditions noted are these: shRNA.
TAATGTAGAGAACTTCACCTTC: the sensor-assay potency score (higher = more potent) is -0.0833.
Still for that read-out and setting: the figure for TAATTCACCATACACTCTGTGC is -0.622; for TATGATTCAAATAACACTGGGA it is 0.483.
Same read-out and setting: the same measure for TTCATCATCAAACTCATTGTGG: 0.113.
In the case of TTGTAGTTGCTTGTAAATCTGA, the sensor-assay potency score (higher = more potent) is -0.235.
Same read-out and setting: the same measure for TTCTGCTACAACTTCTCGCTGT: 0.673; for TTTCTCTAGAGTTACATCTATG: -0.933.
On the same count and under the same terms, the figure for TGACTTTTGACAATAGTCCTTT is -0.217.
The same measure, in the same setting: the figure for TAACTTTGCGTTCTGAGTCAGC is -0.716; for TTGTCTAAGCTGTCGAACTGAT it is -0.84.

The target in another test is FNBP1. Described as above. As to conditions: shRNA.
With TTTATAAGCTTCTATTACCAGC, the sensor-assay potency score (higher = more potent) is -0.679.
As to TAACTCATCGACTTTCTGCTGC, the sensor-assay potency score (higher = more potent) amounted to 0.71.
Same read-out and setting: the figure for TAAGCTTCTATTACCAGCTGTG is 0.175.
Same read-out and setting: the same measure for TTTCTGGGTCTCTACTCGCAGT: -1.12; for TTTACTAGATTCAAGCTGCTTC: 0.524.
TTTGGTGACGTATTTGAGCTTG came in with a sensor-assay potency score (higher = more potent) of 0.00299.
With TATACTTGTATTCTTCTTCCTC, the sensor-assay potency score (higher = more potent) is 0.713.
Sequence TAGAATTAGTGCAACACACATA registered a sensor-assay potency score (higher = more potent) of -0.218.
On the same count and under the same terms, the figure for ATCTCTTTGATCCATCTCCTTC is -0.792.
Still for that read-out and setting: the figure for TTTATTTAACTCATCGACTTTC is -0.243.

The target of the next test is FNDC5. The description is as above. The conditions noted are these: shRNA.
In turn, TTGGTCTGAAAGACACAGCTTG returned a sensor-assay potency score (higher = more potent) of -0.175.
Same read-out and setting: the figure for TTGTCCAAGCTAGCATTTCTGA is -1.26; for TAGCCAGAGCTGCTCTTCCTGT it is -1.11.
Consider TTTTCCTTGTTGTTATTGGGTT, for which the sensor-assay potency score (higher = more potent) is -0.634.
Still for that read-out and setting: the same measure for TTGTAGTGCAGCCTCCTTCATC: -0.884; for TTTTTCCTTGTTGTTATTGGGT: -0.666.
The same measure, in the same setting: the figure for TACCTCATCTTTGTTCTTGGAG is 0.567.
Still for that read-out and setting: the same measure for TTGATGATGTCATACTGGCGGC: -0.843; for TTATTGGGTTCATTGTCCTTGA: -0.801.
TTGAAGAGCACAGGCTCGCTGG registered a sensor-assay potency score (higher = more potent) of -0.67.
On the same count and under the same terms, the figure for TTCCTAAATAAATTGGACCAGT is -0.788; for TTGAGAGCTCTTGTAGACCGGA it is 0.301.

The target of another test is FNTB. The test is described as above. The conditions noted are these: shRNA.
The sequence TCCACCAGCTTGTTGCAGCGGC showed a sensor-assay potency score (higher = more potent) of -1.13.
The same measure, in the same setting: the same measure for TTGACTGCTGCATATGTGGGTG: -0.313.
Same read-out and setting: the figure for ATCTGTAGCCACTATCTGGGGG is -0.8; for AAGGTGTGGATACTGACCGGGT it is -0.0926.
The same measure, in the same setting: the same measure for TAGAAAGTATGTAGTGGCCTGG: -0.497; for TTAAGCTCCTCAAAACCTGGGA: -0.317; for TTGTAAGAACTGAAGACCTCTT: 0.275.
TATAAACCTTGTCTGACTGGGG had a sensor-assay potency score (higher = more potent) of 0.554.
